Compound activity deposited in PubChem by National Center for Advancing Translational Sciences (NCATS).
G9a inh – G9a (human) methyltransferase inhibition | Q96KQ7 | G9a H3K9 monomethylation, AlphaScreen, 2 h | Potency, µM (doses to about 102 µM), inactives show at the top dose activity, negative = inhibition, usual class: inhibitors | 350,000 tested, 8.8% active; also: % is scaled to controls: 0 for no effect and ±100 for the full control effect; nearly all actives have a fitted effect of over 75% in size
Target sequence (Q96KQ7 913-1193 limits assumed): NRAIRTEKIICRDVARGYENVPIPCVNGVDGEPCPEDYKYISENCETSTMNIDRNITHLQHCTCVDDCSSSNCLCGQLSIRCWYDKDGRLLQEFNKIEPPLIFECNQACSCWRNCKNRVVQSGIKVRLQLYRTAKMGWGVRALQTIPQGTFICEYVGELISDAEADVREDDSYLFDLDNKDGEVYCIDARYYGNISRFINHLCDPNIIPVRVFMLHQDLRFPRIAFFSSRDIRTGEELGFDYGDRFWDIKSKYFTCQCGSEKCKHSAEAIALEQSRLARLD
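AlphaScreen read-out: biotin-H3K9 peptide (500 nM) methylation by 20 nM enzyme with 20 uM SAM, 2 h at room temperature after 15 min compound preincubation; anti-monomethyl H3K9 antibody plus donor/acceptor beads, 10 min dark.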
BAZ2B inh – inhibitors of human BAZ2B bromodomain; Q9UIF8; AlphaScreen BAZ2B-H3K14Ac peptide displacement; Potency, µM (series often up to 114 µM), for the others: top-dose activity change, negative = inhibition, most hits filed as inhibitors; 360,000 tested, 4.4% active; also: % is scaled to controls: 0 for no effect and ±100 for the full control effect; nearly all actives have a fitted effect of over 60% in size
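AlphaScreen luminescence quantifies BAZ2B engagement of H3K14Ac peptide; the protein and biotinylated peptide are both at 50 nM final, buffer PBS pH 7.4 with 0.01% Tween-20, all steps at room temperature.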
Sfp PPTase inh – blocks B. subtilis Sfp PPTase activity; Biochemical Sfp PPTase activity, qHTS; Potency, µM, for inactives: largest response in the series, negative = inhibition, most hits filed as inhibitors; 310,000 tested, 3.5% active;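 also: the enzyme is Sfp with the accession as filed and its product quenches rhodamine fluorescence; 0% = enzyme reaction without inhibitor and -100% = no enzyme wells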
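Fluorescence-quenching assay with 15 nM Sfp, 5 uM rhodamine-CoA and 12.5 uM BHQ-2-labelled ybbR peptide in pH 7.6 Hepes/MgCl2 buffer. Enzyme was pre-incubated with compound for 15 min at room temperature. Rate was taken from the 30-min fluorescence change (525/598 nm).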
HP1b binding inh – inhibitors of HP1-beta chromodomain binding to methylated histone tails; Potency, µM (doses to about 114 µM), for inactives: top-dose activity change, negative = inhibition, actives largely listed as inhibitors; AlphaScreen HP1-beta / biotin-H3K9me3 peptide binding; 390,000 tested, 0.56% active; AID 540317; also: nearly all actives have a fitted effect of over 70% in size
Target sequence (P83916 whole entry, looked up): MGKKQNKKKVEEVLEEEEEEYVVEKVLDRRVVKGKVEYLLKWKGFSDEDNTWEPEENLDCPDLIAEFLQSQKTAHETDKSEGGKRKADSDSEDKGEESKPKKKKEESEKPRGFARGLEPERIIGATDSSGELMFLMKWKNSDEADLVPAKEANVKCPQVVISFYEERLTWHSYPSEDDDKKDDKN
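AlphaScreen: HP1-beta (50 nM) preformed 30 min with biotin-H3(1-18)K9me3 peptide (50 nM) in PBS pH 7.4, 0.01% Tween-20. Compound added for 30 min at RT, then streptavidin donor/nickel chelate acceptor beads (10 ug/mL) for 30 min.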
PLK1 PBD block – PLK1 (human) polo-box domain binding inhibition | P53350 | Plk1 PBD binding of FITC phosphopeptide, fluorescence polarization | Potency, µM, inactives show max response, negative = inhibition, hits mostly inhibitors | 360,000 tested, 2.8% active | AID 720504; also: series mostly up to about 57 µM; % is scaled to controls: 0 for no effect and ±100 for the full control effect; nearly all actives have a fitted effect of over 65% in size
JMJD2A Tudor inh – JMJD2A Tudor domain (human) inhibition; O75164; 390,000 tested, 4.4% active; AID 504339; AlphaScreen JMJD2A-Tudor / H3K4me3 peptide binding; Potency, µM (top dose mostly 114 µM), for the others: top-dose activity change, negative = inhibition, actives largely listed as inhibitors; also: % is scaled to controls: 0 for no effect and ±100 for the full control effect; nearly all actives have a fitted effect of over 50% in size
* marks the source's active call; other numbers are inactive results; ? = inconclusive; · = no result given; ! = a repeat was not active; [ ] = another dose, or the depositor's remark. A selection: hits, their analogues and other compounds. The true share with any hit is near 12%. Calls follow the shape of the dose curve; as a rule, active = well fitted curve in the direction sought with a large enough effect; inconclusive = small, poorly fitted or top-dose-only effect, or another doubt; inactive = no such curve, though single readings can be large; an effect the other way counts as inactive or inconclusive. Potency is read from the fitted curve at half-maximal effect.

SMILES | G9a inh | BAZ2B inh | Sfp PPTase inh | HP1b binding inh | PLK1 PBD block | JMJD2A Tudor inh
COC(=O)c1cccc(-n2c(C)cc(C=O)c2C)c1C | -7.5%[59 µM] | ? | 2.8% | 16.8% | 3.5% | -23.6%
Cn1nc(-c2ccccc2)c2nc3ccccc3nc21 | 35.4%[59 µM] | · | 3.5% | 48.6% | 21.2µM* | 56.0%
Clc1ccc2nc(CN3CCCCCC3)cn2c1 | 3.1%[0.0925 µM] | ? | -4.2% | 34.0% | -3.8% | 89.1µM*
CC1CN(/C(=N\S(=O)(=O)c2ccccc2)c2ccccc2)CC(C)O1 (centres undefined) | ? | -0.1% | 7.9% | 41.7% | 7.2% | 2.4%
CCCCCCCCCCCCCCCC[N+](C)(C)CCl | · | · | · | 30.7% | -29.2% | -4.2%
Nc1ccc2nn(-c3ccc(F)cc3)nc2c1 | 28.4% | 0.4% | 2.0% | 38.3% | -23.7% | 28.9%
O=C(O)CCn1c(-c2ccccc2)cc2c1CCCC2=O | 50.1µM* | -2.0% | -16.4% | 29.4% | -3.4% | -17.9%
CCOC(=O)CNC(=O)CSc1nc(-c2cccc(C)c2)ns1 | 11.2µM* | -0.2% | -39.2% | -21.3% | 10.6µM* | -0.8%
Cc1nnc(N2CCC(C(=O)NCc3ccc(F)cc3)CC2)c2nn(-c3ccc(Cl)cc3)c(C)c12 | -39.1%[59 µM] | -29.0% | · | 25.1% | · | -34.8%
CCc1cccc(C)c1Nc1c(-c2cccs2)nc2nc(C)cc(C)n12 | -0.3%[59 µM] | -11.9% | · | 3.3% | · | -16.1%
CCN(CC(=O)Nc1ccc(OC)cc1)CC(=O)N1CC(=O)Nc2ccccc21 | -1.1%[2.33 µM] | 9.5% | · | 46.7% | 1.5% | 2.6%
O=C1CN(C(=O)Cc2ccc(F)cc2)C(c2ccccc2)c2cc(Cl)ccc2N1 (centres undefined) | -1.8%[59 µM] | -4.5% | · | 34.9% | · | -21.2%
COc1ccccc1CNS(=O)(=O)c1ccc(-c2cnc(C3CC3)o2)cc1 | 6.8%[59 µM] | 89.1µM*! | -7.1% | 1.7%[57 µM] | -10.3% | -35.9%
O=C(Nc1nnc(-c2ccccn2)o1)c1cccc(Br)c1 | -9.8% | ? | 17.2% | 29.7% | -12.9% | ?
O=C(Nc1ccccc1C(=O)NCCc1ccc(O)cc1)c1ccco1 | 8.0% | 6.6% | 6.0% | 71.5% | 0.9% | 3.6%
Cc1ccc(Nc2nc(NCc3ccco3)nc3nccnc23)cc1Cl | · | · | · | 54.0% | · | -6.4%
CCCCOc1ccc(C(=O)Nc2nnc3n2CCS3)cc1 | 60.0%[59 µM] | 3.9% | · | 17.9%[57 µM] | · | -13.5%
O=S(=O)(NCc1cccnc1)c1cccc2nsnc12 | 31.6µM* | 4.6% | 9.1% | 11.0% | -9.7% | -8.9%
COCCn1c(-c2ccco2)csc1=Nc1cccnc1 | ? | ? | 20µM* | -11.2% | -22.4% | 89.1µM*
CC(C)(C)C1CCN2CCCC(c3ccccc3)(C1)C2=O (centres undefined) | · | · | · | · | -5.6% | ·
Cc1nc(C)c(C(=O)Nc2ncc([N+](=O)[O-])s2)o1 | 10µM* | ? | -78.5% | -22.1% | 26.7µM* | ?
CC[C@@]1(O)C(=O)OCc2c1cc1n(c2=O)Cc2cc3cc(O)ccc3nc2-1 | -32.3%[2.33 µM] | · | -6.4% | · | · | ·
COCc1nnc(NC(=O)C2CC(=O)N(CCc3ccc(F)cc3)C2)s1 (centres undefined) | 39.8µM* | ? | ? | -29.0% | ? | -7.7%
COc1ccc(OCc2nc3c4cc(OC)c(OC)cc4nc(=S)n3[nH]2)cc1 | 1µM* | 10.0% | -1.8% | 34.2% | -8.2% | -19.9%
COC(=O)c1ccc(NS(=O)(=O)c2ccccc2)o1 | 39.8µM* | -31.2% | 13.9% | 7.9% | -10.1% | -27.0%
SMILES | G9a inh | BAZ2B inh | Sfp PPTase inh | HP1b binding inh | PLK1 PBD block | JMJD2A Tudor inh
COC(=O)c1cc(NC(=O)COC(=O)CN2C(=O)C3CC=CCC3C2=O)cc(C(=O)OC)c1 (centres undefined) | -27.2% | 8.5% | · | 2.4% | -5.7% | -21.4%
O=C(C(=O)N1CCOCC1)c1c[nH]c2ccccc12 | · | -3.7% | 15.2% | 29.8% | -9.5% | -1.4%
CCOC(=O)Cn1nnnc1C(CC)N(Cc1cccs1)Cc1cc2cc(C)ccc2[nH]c1=O (centres undefined) | 18.5% | 7.3% | 5.0% | 26.1% | -4.6% | -13.5%
CN=c1sc(C(=O)Nc2cccc(Cl)c2)cc(=O)n1C | 8.8%[59 µM] | 7.6% | 0.1% | -5.1% | ? | 44.7µM*
Cc1nc(-n2nc(C)c(Cc3ccccc3Cl)c2C)sc1C(=O)N1CCC(C)CC1 | -1.4%[59 µM] | -12.7% | · | 34.7% | · | -5.6%
Cc1cnc(CNc2ccnc(-c3ccoc3)n2)cn1 | -3.9%[0.501 µM] | · | ? | · | · | ·
CCCCN(Cc1ccc(C(=O)N[C@H](C(=O)O)C(C)C)cc1)C(=O)C(c1ccccc1)c1ccccc1 | · | · | · | -21.5% | ? | 89.1µM*
Cc1cc(/C=N/NC(=O)c2ccccn2)c(C)n1-c1cccc([N+](=O)[O-])c1 | ? | 44.7µM* | ? | ? | -29.3% | ?
O=C(NCC(=O)N(Cc1ccccc1)C(C(=O)NC1CCCC1)c1ccncc1)c1ccco1 (centres undefined) | 10µM* | 9.6% | -8.5% | 35.0% | -4.6% | -5.3%
O=C(NCCc1ccccc1)C1CC(=O)N(c2ccc3c(c2)OCCO3)C1 (centres undefined) | -7.3% | 6.4% | · | 16.6% | -3.4% | -11.0%
COCCSc1ccccc1C(=O)Nc1cc(C)on1 | 1.12µM* | ? | 31.6µM* | ? | ? | -19.2%
Cc1cc2c(s1)c1cnn(Cc3ccc(Br)cc3)c(=O)c1n2C | · | · | · | · | · | -32.9%
O=C(CN1C(=O)NC2(CCCCC2)C1=O)Oc1ccc2ccc(=O)oc2c1 | -4.3%[12.7 µM] | -3.2% | · | 73.1% | -9.3% | -5.2%
NC(=O)c1sc2nc(-c3ccccc3)c3c(c2c1N)CCCC3 | ? | ? | 39.8µM* | 67.1% | ? | -5.5%
CC(=O)Nc1ccc(NC(=O)CSC2=NCCS2)cc1 | ? | -1.1% | 0.3% | 58.1% | -22.6% | 3.4%
CC(=O)Nc1ccc([C@H]2[C@H](C)CC[C@H]3C(=O)N4[C@@H](CC[C@@H](C)[C@@H]4c4ccc(NC(C)=O)cc4)C(=O)N32)cc1 | ? | 56.2µM* | 20.9% | · | · | ·
Cc1ccc(NS(=O)(=O)c2ccc3c(c2)CCN(C(=O)C(F)(F)F)C3)cc1C | · | · | · | · | · | -14.3%
COc1ccc2c(c1)-c1c(sn(-c3ccc(OC)c(OC)c3)c1=S)C(C)(C)N2 | 10µM* | 10µM* | -6.4% | -80.8% | -6.9% | 35.5µM*
COC(=O)/C(=C/c1cn(C)c2ccccc12)[N+](=O)[O-] | ? | ? | 56.2µM* | · | · | ·
CCN(CC)c1ccc(CNC23CN4CN(CN(C4)C2)C3)cc1 | 3.16µM* | -30.1% | 11.7% | -5.2% | -1.2% | ?
